Source: PubChem BioAssay
JMJD2A Tudor: inhibitors of human JMJD2A Tudor domain | O75164 | AlphaScreen JMJD2A-Tudor / H3K4me3 peptide binding | Potency, µM (series often up to 114 µM), for inactives: at the top dose activity change, negative = inhibition, usual class: inhibitors | actives 4.4% (n = 390,000); also: % is scaled to controls: 0 for no effect and ±100 for the full control effect; nearly all actives have a fitted effect of over 50% in size
TDP1 block: inhibitors of human tyrosyl-DNA phosphodiesterase TDP1; Q9NUW8; recombinant TDP1, AlphaScreen DNA substrate cleavage; Potency, µM (titrated, usually from 130 µM), inactives show top-dose activity change, negative = inhibition, most hits filed as inhibitors; actives 0.28% (n = 350,000); AID 485290; also: % is scaled to controls: 0 for no effect and ±100 for the full control effect; nearly all actives have a fitted effect of over 40% in size
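Recombinant human Tdp1 (E. coli-expressed, 1 nM final) preincubated with compounds 15 min at room temperature, then 5'-biotin/3'-phosphotyrosine-FITC DNA substrate (15 nM final) added for 5 min. AlphaScreen beads (10 ug/ml final) added 10 min; cleavage lowers signal.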
BAZ2B inh: BAZ2B (human) inhibition; Q9UIF8; AlphaScreen BAZ2B-H3K14Ac peptide displacement; Potency, µM (top dose mostly 114 µM), for the others: at the top dose activity change, negative = inhibition, usual class: inhibitors; actives 4.4% (n = 360,000); AID 504333; also: % is scaled to controls: 0 for no effect and ±100 for the full control effect; nearly all actives have a fitted effect of over 60% in size
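AlphaScreen displacement of biotin-H3(5-23)K14Ac peptide (50 nM final) from BAZ2B (50 nM final) in PBS pH 7.4, 0.01% Tween-20; complex preformed 30 min RT, then compounds (top 110 uM) 30 min RT, beads 20 min dark.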
Sfp PPTase inh: blocks B. subtilis Sfp PPTase activity | actives 3.5% (n = 310,000) | Biochemical Sfp PPTase activity, qHTS | Potency, µM, inactives show largest response in the series, negative = inhibition, hits mostly inhibitors | Q9F4F7 | AID 1490;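 also: the enzyme is Sfp with the accession as filed and its product quenches rhodamine fluorescence; 0% = enzyme reaction without inhibitor and -100% = no enzyme wells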
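Compounds were incubated with enzyme (final 15 nM) for 15 min at room temperature before substrate addition started the reaction. Fluorescence at 525 nm excitation, 598 nm emission was recorded immediately and after 30 minutes.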
G9a block: inhibitors of human histone lysine methyltransferase G9a; Q96KQ7; G9a H3K9 monomethylation, AlphaScreen, 2 h; Potency, µM (top dose mostly 102 µM), inactives show top-dose activity, negative = inhibition, actives largely listed as inhibitors; actives 8.8% (n = 350,000); AID 504332; also: % is scaled to controls: 0 for no effect and ±100 for the full control effect; nearly all actives have a fitted effect of over 75% in size
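AlphaScreen detection with an anti-monomethyl H3K9 antibody quantified product after a 2 h room-temperature reaction containing 500 nM biotinylated H3K9 peptide, 20 µM SAM and 20 nM enzyme, which had been preincubated 15 min with compound.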
HP1b binding inh: HP1-beta chromodomain-methylated histone interaction inhibition; P83916; AlphaScreen HP1-beta / biotin-H3K9me3 peptide binding; Potency, µM (highest dose often 114 µM), without a hit: at the top dose activity change, negative = inhibition, usual class: inhibitors; actives 0.56% (n = 390,000); AID 540317; also: nearly all actives have a fitted effect of over 70% in size
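AlphaScreen: HP1-beta (50 nM) preformed 30 min with biotin-H3(1-18)K9me3 peptide (50 nM) in PBS pH 7.4, 0.01% Tween-20. Compound added for 30 min at RT, then streptavidin donor/nickel chelate acceptor beads (10 ug/mL) for 30 min.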
An asterisk follows results filed as active; u = inconclusive; x = no result given; [ ] = another dose, or the depositor's remark. Rows were chosen to be rich in hits. Some 12% of all compounds tested hit in one or more screens of this group. Calls follow the shape of the dose curve; as a rule, active = well fitted curve in the direction sought with a large enough effect; inconclusive = small, poorly fitted or top-dose-only effect, or another doubt; inactive = no such curve, though single readings can be large; an effect the other way counts as inactive or inconclusive. Potency is read from the fitted curve at half-maximal effect.

SMILES | JMJD2A Tudor | TDP1 block | BAZ2B inh | Sfp PPTase inh | G9a block | HP1b binding inh
CCOc1ccc(CN2CCC(C(=O)N3CCN(c4ccccc4F)CC3)CC2)cc1OC | 7.1µM* | 1% | u | -17% | 8.9µM* | u
CCOc1ccc(C(=O)/C=C/Nc2ccc(S(=O)(=O)Nc3onc(C)c3C)cc2)cc1 | -23%[57.1 µM] | -3% | u | u | 1.6µM* | -11%
Oc1c(C(c2ccccc2)N2CCc3ccccc3C2)sc2ncnn12 (centres undefined) | 32µM* | 3% | 12% | 79µM* | 4µM* | u
Cc1ccc2c(c1)c1c3n2CCN(C(=O)c2cccc(C(F)(F)F)c2)C3CCC1 (centres undefined) | u | 8% | 28µM* | x | 7.9µM* | -24%
COc1ccc(CNC(=O)/C=C/c2ccco2)cc1OC | -5% | -5% | -12% | 45µM* | 45µM* | 30%
COc1cc(C(C)=O)ccc1COc1ccc(C(=O)O)cc1OC | -1% | x | -7% | -18% | x | 17%
CCc1[nH]c(=O)c(C#N)c2c1CCCC2 | 7% | 4% | 17% | 8% | -34%[2.33 µM] | 0%
Cc1ccc2c(c1)c(-c1csc(N)n1)c(C)n2C | u | x | u | 1% | 45µM* | u
Cc1ccc(C(=O)N[C@H](C(=O)OCc2cc(=O)n3c(n2)sc2ccccc23)C(C)C)cc1 | -15% | 3% | 8% | -6% | 40µM* | 31%
O=C(NNC(=S)NC(=O)c1ccccc1[N+](=O)[O-])c1ccccc1[N+](=O)[O-] | -8% | 10% | -5% | -2% | u | 4%
O=C(NCc1ccc(Cl)cc1)c1ccc2ccccc2n1 | 75% | -9% | 65% | -6% | 39% | 87%
CCn1cc(S(=O)(=O)c2ccccc2)c(=O)c2cc(C)ccc21 | -8% | 9% | -13% | x | -35%[59 µM] | 25%
CCCN1C(=O)/C(=C/c2ccc3c(c2)OCO3)NC1=S | -23% | 1% | -28% | 12% | 9%[59 µM] | 35%
O=C(NCC1CCCCC1)c1cccc([N+](=O)[O-])c1 | -10% | 1% | u | -5% | x | 37%
CC(Oc1cc2oc(=O)c3c(c2cc1Cl)CCC3)C(=O)NCc1ccccn1 (centres undefined) | -18% | 6% | -15% | 3% | 6% | 12%
N#Cc1nc(Cc2cccc3ccccc23)oc1NCCN1CCCCC1 | u | 7% | 79µM* | 0% | u | -10%
O=c1c2c3nc4ccccc4nc3n(-c3ccc4c(c3)OCCO4)c2ncn1C1CCCC1 | 79µM* | 4% | x | 6% | -5%[59 µM] | 42%
Cc1ccc(-n2c(-c3ccccc3)n[nH]c2=S)c(C)c1 | u | x | -5% | -17% | 1.8µM* | 41%
CC1CCCN(c2ccc(C(=O)Nc3cccnc3)cc2[N+](=O)[O-])C1 (centres undefined) | -19%[57.1 µM] | 8% | u | -2% | 50µM* | -14%
Cc1ccc(S(=O)(=O)N(C)CC(=O)Nc2cc(C)ccn2)cc1 | -9% | x | 10% | x | 13% | 1%
CCN(CC)c1ncnc2sc(C(=O)N3CCN(c4ccccc4)CC3)c(C)c12 | -25%[11.4 µM] | 3% | -30% | -13% | 3%[59 µM] | 29%
Cc1ccnc2c1ccc1cccnc12 | 5.6µM* | -4% | 2.8µM* | x | 13µM* | 43%
O=[N+]([O-])c1ccc(Nc2nc(NC3CCCCC3)nc(N3CCCC3)n2)cc1 | u | 8% | u | 2% | 11µM* | -4%
NCCc1nnc(SCC(=O)Nc2cccc(Cl)c2)o1 | -22% | 3% | u | 9% | 50µM* | 15%
CCCCn1c(N)c(N(C(=O)CSc2nnnn2-c2ccc(C)cc2)C2CCCC2)c(=O)[nH]c1=O | -3% | x | x | x | x | 30%
SMILES | JMJD2A Tudor | TDP1 block | BAZ2B inh | Sfp PPTase inh | G9a block | HP1b binding inh
CSc1nnc(-c2cccs2)n1C | u | -4% | 3% | 7% | 3% | -22%
CC(=O)C(Sc1ccc2nnc(-c3cccnc3)n2n1)C(C)=O | -14% | 5% | x | -13% | 71µM* | 57%
O=C(O)CN1C(=O)/C(=C\C(Br)=C\c2ccccc2)SC1=S | u | x | 45µM* | 56µM* | 41%[0.501 µM] | u
CCN1CCN(CC(O)COc2ccc(Cl)cc2)CC1 (centres undefined) | u | 0% | u | -3% | -44%[59 µM] | 40%
O[C@@H](CNC[C@H](O)c1ccccc1)c1ccccc1 | -8% | 0% | u | u | u | 28%
C#CCOCCOCCOCCNc1nc(N2CCN(C(=O)[C@H](Cc3ccc(O)cc3)n3cc([C@@H](N)C(C)CC)nn3)CC2)nc(N2CCN(C(=O)[C@H](CCCCN)n3cc([C@@H](N)CO)nn3)CC2)n1 (some centres undefined) | 40µM* | 5% | 50µM* | 9% | -5%[12.7 µM] | 40%
O=c1c(-c2ccc(F)cc2)nc2cncnc2n1C1CC1 | x | x | x | 15% | -20%[12.7 µM] | x
CC1CCCC(C)N1/N=C/c1ccc(O)c(O)c1 (centres undefined) | 22µM* | x | u | 45µM* | 3.5µM* | u
Cc1ccc(S(=O)(=O)N2CCN(Cc3ccccc3C(F)(F)F)CC2)cc1 | u | -12% | 56µM* | u | 32µM* | u
COc1cc(/C=C/C(=O)O)cc(Br)c1O | -4% | x | u | 30% | 20%[12.7 µM] | 28%
O=C(CN1CCN(c2ccccc2)CC1)Nc1ccccc1Cl | -10% | 8% | u | -1% | -40% | 27%
N#CC(C#N)=C1C=CC=CN1/C(=C\c1ccco1)C(=O)c1ccc(Cl)cc1 | u | 4% | u | 14µM* | u | 2%
Cc1occc1C(=O)n1nnc2ccccc21 | -7% | 1% | 3% | 32µM* | u | 42%
CC1(C)C=Cc2c(c3c(c4c(=O)c(-c5ccc(O)cc5)coc24)OC(C)(C)CC3)O1 | u | 7% | -27% | -22% | u | -9%
Nc1c2c(nc3ccccc13)N(c1ccccc1)CC2 | 35µM* | 3% | 0% | -101% | u | u
O=C(c1ccc2c(=O)n3c(nc2c1)CCCCC3)N1CCN(c2cccc(Cl)c2)CC1 | -29% | x | -39% | 7% | -5%[12.7 µM] | 13%
CCOC(=O)/C(=N/Nc1ccc(OC)cc1)Sc1nnc(CCc2ccccc2)n1-c1ccccc1 | -35% | 10% | -34% | -10% | u | 1%
COc1ccc(N2CCN(C(C)C(=O)N3CC(C)OC(C)C3)CC2)cc1 (centres undefined) | 0.89µM* | -14% | 56µM* | u | 45µM* | u
COc1ccccc1OCC(=O)Nc1ccncc1 | -4% | 1% | -3% | 16% | 16% | 43%
CCCC(c1nnnn1C(C)(C)CC)N1CCN(C2CCCC2)CC1 (centres undefined) | -4%[11.4 µM] | -4% | u | 6% | 89µM* | 26%
CCOC(=O)c1c(NC(=S)Nc2ccc(OC)cc2)sc2c1CCCCC2 | -34%[57.1 µM] | 5% | -32% | -3% | u | u
